Source: PubChem (National Center for Advancing Translational Sciences (NCATS))
This is a sample that favours compounds with a hit; in the whole collection about 1.8% have one here.
GLP-1R inv ag: inverse agonists of human GLP-1 receptor; P43220; HEK293 GLP-1R CRE-luciferase, luminescence, 24 h; GLP-1R form is constitutively active; Potency, µM (top dose mostly 38.3 µM), usual class: inhibitors; 410,000 compounds, 1.6% hits; note: nearly all actives have a fitted effect of over 55% in size
Target sequence (P43220 whole entry, looked up): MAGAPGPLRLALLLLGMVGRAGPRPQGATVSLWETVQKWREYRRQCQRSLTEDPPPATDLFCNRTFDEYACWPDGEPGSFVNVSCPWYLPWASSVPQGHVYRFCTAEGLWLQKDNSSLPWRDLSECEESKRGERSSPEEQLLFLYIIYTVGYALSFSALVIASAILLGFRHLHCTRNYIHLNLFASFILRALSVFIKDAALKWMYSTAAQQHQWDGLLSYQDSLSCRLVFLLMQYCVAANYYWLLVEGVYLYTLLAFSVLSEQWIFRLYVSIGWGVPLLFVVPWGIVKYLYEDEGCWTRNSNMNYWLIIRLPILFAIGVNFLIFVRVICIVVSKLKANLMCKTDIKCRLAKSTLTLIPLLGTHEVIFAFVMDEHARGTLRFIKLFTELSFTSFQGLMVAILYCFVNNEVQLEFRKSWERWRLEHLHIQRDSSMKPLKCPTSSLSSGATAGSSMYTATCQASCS
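Assay principle: reduced luminescence from a cAMP-responsive reporter in HEK293 cells co-expressing a constitutively active GLP-1R. Conditions: 24 hr compound incubation, 37 deg C, 5% CO2.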
TSHR antag: blocks TSH signaling through the human TSH receptor. activity change, negative = inhibition, % at 11.5 µM. 330,000 compounds, 0.2% hits. P16473. AID 504810. TSHR-expressing cells, TSH-stimulated cAMP HTRF, 2 h; hits give low values;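 active = activity change below a set negative limit, meaning inhibition stronger than a set level, cut at about -70% in these data; inconclusive = activity change between two set negative limits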
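TSHR-expressing cells, 200/well, pre-treated with compound, then stimulated with EC80 TSH (4nM final) for 2 hours at 37 deg C. cAMP measured by competitive HTRF: anti-cAMP cryptate antibody in lysis buffer plus cAMP-d2, read after 30 minutes at room temperature.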
GLP-1R agonist: GLP-1 receptor (human) agonism; P43220; HEK293 GLP-1R CRE-luciferase, luminescence, 4-6 h; cells express a hypersensitive GLP-1R form; Potency, µM (top dose mostly 45.6 µM), usual class: activators; 380,000 compounds, 0.007% hits; AID 624172
PTHR1 agonist: activates the human parathyroid hormone receptor PTHR1. Q03431. HEK293 GP2 PTHR1 cells, GloSensor cAMP luminescence, 1 h. Potency, µM (titrated, usually from 115 µM), most hits filed as activators. 410,000 compounds, 0.075% hits. AID 743266; note: nearly all actives have a fitted effect of over 55% in size
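HEK-293-derived GP2 cells expressing PTHR1 and a GloSensor cAMP reporter, 3,000/well, plated overnight, given luciferin plus IBMX (each 0.5 mM as added) for 1 h at 37 °C, then compound for 1 h at 37 °C. Luminescence was read after 15 min at room temperature.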
GLP1R cytotox: cytotoxic in the GLP-1 receptor inverse agonist counter-screen. HEK293 cAMP-luciferase reporter cells, luminescence, 24 h. Potency, µM (titrated, usually from 38.3 µM), most hits filed as inhibitors. 410,000 compounds, 0.13% hits. AID 624418;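 note: loss of luciferase light is scored as toxicity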
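Seeding density was 200 cells/uL; after overnight-length (12 h) culture, 23 nL compounds went on for 24 h at 37 °C. Readout used a luciferase detection reagent, luminescence taken after 12 min at room temperature.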
Numbers stand for hits; . = inactive; ? = inconclusive; / = no result shown; [ ] = remark or other dose. Unless noted, calls come from the whole dose curve; as a rule, active = well fitted curve in the direction sought with a large enough effect; inconclusive = small, poorly fitted or top-dose-only effect, or another doubt; inactive = no such curve, though single readings can be large; an effect the other way counts as inactive or inconclusive.

SMILES	GLP-1R inv ag	TSHR antag	GLP-1R agonist	PTHR1 agonist	GLP1R cytotox
CCN(CC)c1ccc(NC(=O)C2CCCN(S(=O)(=O)c3ccc4c(c3)oc(=O)n4C)C2)c(C)c1 (centres undefined)	.	/	.	.	.
COCCCNC(=O)c1ccc(-n2c(-c3ccccc3)cc3c2CCC(C)C3)cc1 (centres undefined)	10µM	/	/	?	.
CC1(C)CC2CC(C)(CN2/C=N/c2sc3c(c2C#N)CC(C)(C)NC3(C)C)C1 (centres undefined)	1.12µM	.	.	.	?
Cc1ccc(C(=O)NCc2ccc3c(c2)CCN3C(=O)c2ccc(C)cc2)cc1	.	/	/	.	.
Cn1c(Cc2cccs2)nnc1SCC(=O)N1CCCc2ccccc21	.	.	.	.	.
O=C(CCc1nnc2n(Cc3ccccc3Cl)c(=O)c3ccccc3n12)Nc1ccc(F)cc1	.	/	/	.	.
COc1ccc(/C=C2\OC(=O)c3c(OC)cccc32)cc1OC	.	.	5µM	.	.
Cc1ccc(C(=O)NCCNc2ncc(C(F)(F)F)cc2Cl)cc1[N+](=O)[O-]	?	-113	.	.	.
O=[N+]([O-])c1cc(-c2csc(NCCc3nc4cc(Cl)c(Cl)cc4n3CCCO)n2)ccc1Cl	14µM	/	.	.	?
CCN(CC)C(=O)c1ccc(/C=C/c2c[nH]c3ccccc23)[n+](C)c1	.	.	.	.	.
S=C(c1ccc(-c2ccc(Cl)cc2Cl)o1)N1CCCC1	.	.	.	.	.
Cc1ccccc1S(=O)(=O)N1C(c2ccc(Cl)c(Cl)c2)CC=C(C(=O)O)C1c1cccc(Br)c1 (centres undefined)	10µM	/	/	.	.
COc1ccc(/C(C)=N/NC(=S)NCc2ccco2)cc1	11µM	.	.	.	?
Cc1ccc(-n2c(C)cc(/C=N/NC(=O)CN(c3ccc(C)cc3C)S(C)(=O)=O)c2C)cc1	10µM	.	.	.	.
O=C(NCc1cccc(F)c1)C1CCCN(C(=O)N2CCOc3ccccc32)C1 (centres undefined)	.	/	/	.	.
CCCn1c(SCC#N)nc2c(c1=O)C1(CCCC1)Cc1ccccc1-2	?	.	.	.	.
C=CCC1(CC=C)CCCN1C(=O)c1cc(COc2ccc(F)c(F)c2)on1	2.8µM	.	.	.	.
COc1ccccc1NC(=O)c1cc(S(=O)(=O)N(C)C2CCCCC2)ccc1F	?	/	/	.	.
CN1CCCN(C(=O)c2cc(-c3cccc4ccccc34)nc3ccccc23)CC1	7.94µM	-76.8	.	.	.
COc1ccc(-n2c(C)cc(C(=O)Cn3c(NCCO)nc4ccccc43)c2C)cc1	10µM	.	.	.	.
CCCCCCCC(=O)CC[C@H]1[C@@H](C/C=C/CCCC(=O)OC(C)C)[C@@H](O)C[C@H]1O	/	/	.	/	/
Cc1cccc(C)c1OCCCCN1CCNCC1	?	.	.	.	.
COC(=O)[C@@]12C[C@@H](CC(=O)NCc3cccs3)C(=O)N(Cc3cccc4ccccc34)C1=CCC(C)(C)C2	11µM	/	/	.	.
O=C(c1ccc2c(=O)n3c(nc2c1)CCCCC3)N1CCCCC1	.	.	.	.	.
CCc1nc2ccc(C(=O)N(C)CC(=O)Nc3ccc(Cl)c(C(F)(F)F)c3)cc2nc1CC	8.9µM	.	.	.	?
SMILES	GLP-1R inv ag	TSHR antag	GLP-1R agonist	PTHR1 agonist	GLP1R cytotox
C=CCn1c(SCC(=O)Nc2c(C)n(C)n(-c3ccccc3)c2=O)nc2sc(C)c(C)c2c1=O	.	.	.	.	.
COC(=O)c1ccc(C2c3c(oc4cc(C)c(C)cc4c3=O)C(=O)N2c2ccccn2)cc1 (centres undefined)	.	/	/	.	.
CN(Cc1ccccc1)C(=O)c1ccc(CSc2nc3cccnc3n2Cc2ccccc2F)cc1	.	/	/	.	.
COc1ccc(-n2cc(CNCCc3nc(C)cc(C)n3)c(-c3ccccc3Cl)n2)cc1	10µM	.	.	.	?
CCn1c2ccccc2c2cc(CN3CCN(Cc4ccc(OC)c(OC)c4)CC3)ccc21	?	/	/	.	.
Cc1nn(Cc2cccc(C(=O)NC34CC5CC(CC(C5)C3)C4)c2)c(C)c1Br	2.82µM	.	.	.	.
CCOC(=O)c1c(C)[nH]c(C)c1S(=O)(=O)NCC(=O)Nc1cccc(C(F)(F)F)c1	.	/	/	.	.
CCCCOc1ccccc1Cn1c(=O)oc2ccccc21	5.6µM	.	.	.	.
COc1ccc(CN2CCCN(C)CC2)c(OC)c1C	?	-119	.	.	.
O=C(CSc1n[nH]c(-c2ccccn2)n1)Nc1ccccc1	.	.	.	.	.
O=C(CSc1nc2ccccc2c(=O)n1CC1CCCCC1)N1CCOCC1	.	.	.	.	.
CSCCC(c1nc2ccccc2[nH]1)n1c(=O)c(-c2cccnc2)nc2ccccc21 (centres undefined)	.	/	/	.	.
OCCN(CCO)c1ccc2ccccc2c1	.	.	.	.	.
Cc1ccc(NC(=S)N/N=C2/CCCCc3ccccc32)cc1	3.5µM	.	.	.	.
CCCNC(=O)C1(C)CCCN(Cc2ccccc2Cl)C1 (centres undefined)	.	/	.	.	.
Cc1cccc(C)c1OCc1cc(C(=O)N(Cc2c(C)nn(C)c2C)C2CC2)no1	7.94µM	.	.	.	.
CCN1CCN(C(=O)N[C@H](C(=O)N[C@@H]2C(=O)N3[C@@H](C(=O)O)C(C)(C)S[C@@H]23)c2ccccc2)C(=O)C1=O	/	/	.	/	/
COCCNC(=S)NCc1ccc2[nH]c3c(c2c1)CCCC3	?	.	.	.	.
O=C(N/N=C/c1cccc(Oc2ccccc2)c1)c1cccc(Br)c1	8.9µM	.	.	.	.
CCc1cccc(N2C(=O)N(Cc3c(F)cccc3Cl)c3ccccc3S2(=O)=O)c1	.	/	.	.	.
CNc1ncnc2sc(-c3ccccc3)cc12	.[0.307 µM]	.	?	.	.[0.307 µM]
